PubChem BioAssay (NCATS)
Records with an inconclusive call do not appear. Active and inactive are the calls of the source. Calls come from the whole dose curve; as a rule, active = well fitted cell-killing curve with a large enough effect; inconclusive = small, poorly fitted or top-dose-only effect, or effect the other way; inactive = flat fitted curve, though single readings scatter.

Columns and labels:
Test in all cases: Primary qHTS to identify gynecologic anti-cancer compounds using libraries of approved drugs and bioactive compounds (AID 1345084); note: nearly all actives have a fitted effect of over 55% in size
[1] = system: Es-2; conditions: Gynecologic cancer cell panel viability, ATPlite luminescence, 48 h; series mostly up to 57.5 µM
Outline: (§1)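 ATP-based viability (ATPlite), 1,000 cells/well, 16 h pre-incubation, 48 h compound at 37 C, 5% CO2, 15 min RT before read.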

[2] = system: HeLa; conditions: Gynecologic cancer cell panel viability, ATPlite luminescence, 48 h; series mostly up to 57.5 µM
Outline: as §1

[3] = system: Hek293T; conditions: Gynecologic cancer cell panel viability, ATPlite luminescence, 48 h, control line for the selectivity index; series mostly up to 57.5 µM
Outline: as §1

[4] = system: JEG-3; conditions: Gynecologic cancer cell panel viability, ATPlite luminescence, 48 h; series mostly up to 57.5 µM
Outline: as §1

[5] = system: OV90; conditions: Gynecologic cancer cell panel viability, ATPlite luminescence, 48 h; series mostly up to 57.5 µM
Outline: as §1

[6] = system: PA-1; conditions: Gynecologic cancer cell panel viability, ATPlite luminescence, 48 h; series mostly up to 57.5 µM
Outline: as §1

[7] = system: SKOV3; conditions: Gynecologic cancer cell panel viability, ATPlite luminescence, 48 h; series mostly up to 57.5 µM
Outline: as §1

[8] = system: Tov-21-G; conditions: Gynecologic cancer cell panel viability, ATPlite luminescence, 48 h; series mostly up to 57.5 µM
Outline: as §1

[9] = system: Tov112D; conditions: Gynecologic cancer cell panel viability, ATPlite luminescence, 48 h; series mostly up to 57.5 µM
Outline: as §1
% is set by controls: 0 for no effect and ±100 for the full control effect.

C/C=C/C=C/C=C/C(=O)O[C@@H]1C=C(CO)C(O)(C(=O)O)[C@@]2(C)CCCC(C)(C)[C@H]12 (stereo not given in full)
inactive: Potency [1] | Potency [2] | Potency [3] | Potency [4] | Potency [5] | Potency [6] | Potency [7] | Potency [8] | Potency [9]

COC(=O)[C@@]1(C)CC[C@]2(C(=O)O[C@@H]3O[C@H](CO)[C@@H](O)[C@H](O)[C@H]3O)CC[C@]3(C)C(=CCC4[C@@]5(C)CC[C@H](O[C@@H]6O[C@H](C(=O)O)[C@@H](O)[C@H](O)[C@H]6O)C(C)(C)C5CC[C@]43C)[C@@H]2C1 (stereo not given in full)
inactive: activity change, negative = cytotoxicity [1] -0.312% [at 11.6 µM] | activity change, negative = cytotoxicity [2] -10.5% [at 11.6 µM] | activity change, negative = cytotoxicity [3] -3.38% [at 11.6 µM] | activity change, negative = cytotoxicity [4] -1.5% [at 11.6 µM] | activity change, negative = cytotoxicity [5] -2.61% [at 11.6 µM] | activity change, negative = cytotoxicity [6] -17.6% [at 11.6 µM] | activity change, negative = cytotoxicity [7] -12.6% [at 11.6 µM] | activity change, negative = cytotoxicity [8] 1.4% [at 11.6 µM] | activity change, negative = cytotoxicity [9] -8.48% [at 11.6 µM]

COC1(CC(C)C)NC(=O)C(O)(Cc2ccccc2)NC1=O (stereo not given)
inactive: Potency [1] | Potency [2] | Potency [3] | Potency [4] | Potency [5] | Potency [6] | Potency [7] | Potency [8] | Potency [9]

CN[C@@H]1[C@@H](O)[C@@H](O[C@@H]2[C@@H](O)[C@H](O[C@H]3O[C@H](CN)[C@@H](O)[C@H](O)[C@H]3O)[C@@H](N)C[C@H]2NC(=O)[C@@H](O)CN)OC[C@]1(C)O
inactive: Potency [1] | Potency [2] | Potency [3] | Potency [4] | Potency [5] | Potency [6] | Potency [7] | Potency [8] | Potency [9]

COc1ccccc1-n1c(SCC(=O)Nc2nc3ccc(C)cc3s2)nc2c(c1=O)SCC2
inactive: Potency [1] | Potency [2] | Potency [3] | Potency [4] | Potency [5] | Potency [6] | Potency [7] | Potency [8] | Potency [9]

O=C1Nc2ccc(O)cc2O[C@H]1O[C@@H]1O[C@H](CO)[C@@H](O)[C@H](O)[C@H]1O
inactive: Potency [1] | Potency [2] | Potency [3] | Potency [4] | Potency [5] | Potency [6] | Potency [7] | Potency [8] | Potency [9]

CC1(C)O[C@]23C[C@H]1C[C@H](OC(=O)c1ccoc1)[C@]2(C)[C@@H](OC(=O)c1ccoc1)CCC3(C)O (stereo not given in full)
inactive: Potency [1] | Potency [2] | Potency [3] | Potency [4] | Potency [5] | Potency [6] | Potency [7] | Potency [8] | Potency [9]

COC1CC(OC2CCC3(C)C(=CCC4C3CCC3(C)C(C(C)O)CCC43O)C2)OC(C)C1OC1OC(C)C(OC2OC(COC3OC(COC4OC(CO)C(O)C(O)C4O)C(O)C(O)C3O)C(O)C(O)C2O)C(OC)C1O (stereo not given)
inactive: activity change, negative = cytotoxicity [1] 1.08% [at 11.6 µM] | activity change, negative = cytotoxicity [2] -2.66% [at 11.6 µM] | activity change, negative = cytotoxicity [3] -3% [at 11.6 µM] | activity change, negative = cytotoxicity [4] -1.13% [at 11.6 µM] | activity change, negative = cytotoxicity [5] 3.31% [at 11.6 µM] | activity change, negative = cytotoxicity [6] 5.02% [at 11.6 µM] | activity change, negative = cytotoxicity [7] 0% [at 11.6 µM] | activity change, negative = cytotoxicity [8] -5.94% [at 11.6 µM] | activity change, negative = cytotoxicity [9] -0.956% [at 11.6 µM]

CC1OC(O[C@H]2[C@@H](O)C[C@@]3(C)C([C@H](O)C[C@]4(C)C3CC=C3C5CC(C)(C)CC[C@]5(C(=O)OC5OC(CO)C(O)C(O)C5OC5OCC(OC6OCC(OC7OCC(O)C(O)C7O)C(O)C6O)C(OC6OCC(O)(CO)C6O)C5O)CC[C@]34C)[C@]2(C)CO)C(O)C(O)C1O (stereo not given in full)
inactive: activity change, negative = cytotoxicity [1] -1.65% [at 6.55 µM] | activity change, negative = cytotoxicity [2] 2.57% [at 6.55 µM] | activity change, negative = cytotoxicity [3] -2% [at 6.55 µM] | activity change, negative = cytotoxicity [4] -1.46% [at 6.55 µM] | activity change, negative = cytotoxicity [5] 3.36% [at 6.55 µM] | activity change, negative = cytotoxicity [6] 2.16% [at 6.55 µM] | activity change, negative = cytotoxicity [7] -0.54% [at 6.55 µM] | activity change, negative = cytotoxicity [8] -10.9% [at 6.55 µM] | activity change, negative = cytotoxicity [9] 7.32% [at 6.55 µM]

CCOc1c2c(c(OCC)c3ccccc13)C(=O)N(c1ccc(CC(=O)NS(=O)(=O)c3ccccc3)cc1)C2
inactive: Potency [1] | Potency [2] | Potency [3] | Potency [4] | Potency [5] | Potency [6] | Potency [7] | Potency [8] | Potency [9]

O=C(/C=C/c1ccc(O)cc1)OC[C@]12O[C@H]1[C@@H](O)[C@@H]1C=CO[C@@H](O[C@@H]3O[C@H](CO)[C@@H](O)[C@H](O)[C@H]3O)[C@@H]12
inactive: Potency [1] | Potency [2] | Potency [3] | Potency [4] | Potency [5] | Potency [6] | Potency [7] | Potency [8] | Potency [9]

COc1cc(/C=C/C(=O)O[C@H]2[C@H](OC(=O)/C=C/c3cc(OC)c(O)c(OC)c3)O[C@H](CO[C@@H]3O[C@H](CO)[C@@H](O)[C@H](O)[C@H]3O)[C@@H](O)[C@@H]2O)ccc1O
inactive: Potency [1] | Potency [2] | Potency [3] | Potency [4] | Potency [5] | Potency [6] | Potency [7] | Potency [8] | Potency [9]

CC1=C2C=C(CO)C(CO)CCC2(C)CCC1=O (stereo not given)
inactive: Potency [1] | Potency [2] | Potency [3] | Potency [4] | Potency [5] | Potency [6] | Potency [7] | Potency [8] | Potency [9]

C/C=C/C1=CC2=C(CO1)C(=O)[C@](C)(O)[C@H](OC(=O)c1c(O)cc(OC)c(O)c1C)C2
inactive: Potency [1] | Potency [2] | Potency [3] | Potency [4] | Potency [5] | Potency [6] | Potency [7] | Potency [8] | Potency [9]

Cc1nn(C)c(COc2ccc(N3CCN(S(=O)(=O)N(C)C)CC3)cc2)c1-c1cccc2c(CCCOc3cccc4ccccc34)c(C(=O)O)n(CCN3CCOCC3)c12
inactive: Potency [1] | Potency [2] | Potency [3] | Potency [4] | Potency [5] | Potency [6] | Potency [7] | Potency [8] | Potency [9]
